Several values for one entry are separate records, joined by “and”; a condition that tells them apart may be missing. Equal entries are not always repeated. Records with an inconclusive call do not appear. Activity calls are given as the source filed them.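 The calls were made as follows, unless noted: active = normalized viability below 100% at a tested concentration; inactive = the rest.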
What was measured:
[1] = growth inhibition of DIPG glioma cells, dose response, cell-based, JHH-DIPG-1, MIPE4.0, CellTiter-Glo, qHTS (AID 1347062; cut-off not given, nearly all actives have AC50 up to about 27 µM;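 as to AC50: cells exposed to compound for two days before readout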); conditions: JHH-DIPG-1 viability, CellTiter-Glo ATP luminescence
[2] = growth inhibition of DIPG glioma cells, dose response, cell-based, SU-DIPG-IV, MIPE4.0, CellTiter-Glo, qHTS (AID 1347063; cut-off not given, nearly all actives have AC50 up to about 30 µM;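 also: compound exposure lasted 48 hours before the viability readout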); conditions: SU-DIPG-IV viability, CellTiter-Glo ATP luminescence
[3] = growth inhibition of DIPG glioma cells, dose response, cell-based, SU-DIPG-XIII, MIPE5.0, CellTiter-Glo, qHTS (AID 1347064; cut-off not given, nearly all actives have AC50 up to about 23 µM;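 as to AC50: cells exposed to compound for 48 hours before the viability read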); conditions: SU-DIPG-XIII viability, CellTiter-Glo ATP luminescence
[4] = viability loss in pontine glioma line – cell-based, SU-DIPG-XXV, MIPE5.0, CellTiter-Glo, qHTS, dose response (AID 1347065; cut-off not given, nearly all actives have AC50 up to about 26 µM;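 also: cells exposed to compound for 48 hours before ATP readout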); conditions: CellTiter-Glo ATP luminescence
[5] = SU-DIPG-VI glioma cell viability, MIPE4.0 library, CellTiter-Glo luminescence, qHTS (AID 1347066; cut-off not given, nearly all actives have AC50 up to about 30 µM;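 also: cells exposed to compound for 48 hours before readout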); conditions: CellTiter-Glo ATP luminescence
[6] = JHH-DIPG-1 glioma cell viability, MIPE5.0 library, CellTiter-Glo luminescence, qHTS (AID 1347067; cut-off not given, nearly all actives have AC50 up to about 26 µM;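 also: cells exposed to compound for 48 hours before readout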); conditions: JHH-DIPG-1 glioma viability, CellTiter-Glo ATP luminescence
[7] = SU-DIPG-XXV glioma cell viability, MIPE5.0 library, qHTS (AID 1347068; cut-off not given, nearly all actives have IC50 up to about 30 µM;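 as to IC50: cells exposed to compound for 48 hours before viability readout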)
[8] = sensitizers of A549 cells to miR-34 induction, primary screen, imaging, A549 dox-inducible miR-34, nuclei and caspase counts (AID 1347080;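 active = compounds whose cell count with miR-34 switched on is under 0.7 times the count with it off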); conditions: A549 miR-34 inducible, Hoechst nuclei count, 48 h
[9] = modifiers of HSF1 nuclear foci, imaging, Selleck Cancer Library (AID 1347162; in the data active = plate-normalised HSF1 focus index below about 0.46); conditions: human cells, at 10 µM; SSMD: measured here: HSF1 foci SSMD mean; cell count: measured here: cell number; plate-normalised HSF1 focus index: stronger effect = lower value
[10] = survival rescue of mitochondrial mutant cells in low glucose, primary screen, MELAS cybrids, Rieske KO mouse fibroblasts, CellTiter-Glo (AID 1508586;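 active = mean z-score across replicates of 1.96 or higher in either the MELAS or the Rieske mutant cell line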;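 also: z relative to plate mean and SD of compound and empty wells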)
[11] = ovarian cancer cell viability with rucaparib, profiling panel, oncology-focused library, rucaparib conditional (AID 1508598); conditions: patient-derived ovarian cancer cells, CellTiter-Glo viability, 144 h, stronger effect = lower value
[12] = stronger effect = lower value, cell number ratio, induced over uninduced
[13] = measured here: relative caspase fold change +Dox/-Dox
[14] = measured here: total cells with miR-34 induction, stronger effect = lower value
[15] = measured here: total cells without miR-34 induction
[16] = MELAS cybrid survival, CellTiter-Glo 48 h, stronger effect = higher value
[17] = Rieske KO mouse fibroblast survival, CellTiter-Glo 72 h
[18] = at 0.000305 µM, OCI-C5x cells, with rucaparib 10 µM, 100% = cells with rucaparib alone
[19] = at 0.000305 µM, OCI-C5x cells, without rucaparib
[20] = at 0.000305 µM, OCI-P5x cells, with rucaparib 20 µM, 100% = cells with rucaparib alone
[21] = at 0.000305 µM, OCI-P5x cells, without rucaparib
[22] = at 0.00122 µM, OCI-C5x cells, with rucaparib 10 µM, 100% = cells with rucaparib alone
[23] = at 0.00122 µM, OCI-C5x cells, without rucaparib
[24] = at 0.00122 µM, OCI-P5x cells, with rucaparib 20 µM, 100% = cells with rucaparib alone
[25] = at 0.00122 µM, OCI-P5x cells, without rucaparib
[26] = at 0.00488 µM, OCI-C5x cells, with rucaparib 10 µM, 100% = cells with rucaparib alone
[27] = at 0.00488 µM, OCI-C5x cells, without rucaparib
[28] = at 0.00488 µM, OCI-P5x cells, with rucaparib 20 µM, 100% = cells with rucaparib alone
[29] = at 0.00488 µM, OCI-P5x cells, without rucaparib
[30] = at 0.0195 µM, OCI-C5x cells, with rucaparib 10 µM, 100% = cells with rucaparib alone
[31] = at 0.0195 µM, OCI-C5x cells, without rucaparib
[32] = at 0.0195 µM, OCI-P5x cells, with rucaparib 20 µM, 100% = cells with rucaparib alone
[33] = at 0.0195 µM, OCI-P5x cells, without rucaparib
[34] = at 0.0781 µM, OCI-C5x cells, with rucaparib 10 µM, 100% = cells with rucaparib alone
[35] = at 0.0781 µM, OCI-C5x cells, without rucaparib
[36] = at 0.0781 µM, OCI-P5x cells, with rucaparib 20 µM, 100% = cells with rucaparib alone
[37] = at 0.0781 µM, OCI-P5x cells, without rucaparib
[38] = at 0.313 µM, OCI-C5x cells, with rucaparib 10 µM, 100% = cells with rucaparib alone
[39] = at 0.313 µM, OCI-C5x cells, without rucaparib
[40] = at 0.313 µM, OCI-P5x cells, with rucaparib 20 µM, 100% = cells with rucaparib alone
[41] = at 0.313 µM, OCI-P5x cells, without rucaparib
[42] = at 1.25 µM, OCI-C5x cells, with rucaparib 10 µM, 100% = cells with rucaparib alone
[43] = at 1.25 µM, OCI-C5x cells, without rucaparib
[44] = at 1.25 µM, OCI-P5x cells, with rucaparib 20 µM, 100% = cells with rucaparib alone
[45] = at 1.25 µM, OCI-P5x cells, without rucaparib
[46] = at 5 µM, OCI-C5x cells, with rucaparib 10 µM, 100% = cells with rucaparib alone
[47] = at 5 µM, OCI-C5x cells, without rucaparib
[48] = at 5 µM, OCI-P5x cells, with rucaparib 20 µM, 100% = cells with rucaparib alone
[49] = at 5 µM, OCI-P5x cells, without rucaparib

CC1(O)CC(c2nc(-c3ccc4ccc(-c5ccccc5)nc4c3)c3c(N)nccn23)C1 (configuration not stated)
6580: cell count [9]
2180: cell count [8, 15]
0.898: fold change [8, 13]
0.283: z-score [10, 17]
active: AC50 [1] 1.48 µM | AC50 [2] 14.8 µM | AC50 [3] 0.59 µM | AC50 [4] 0.332 µM | AC50 [5] 0.332 µM | AC50 [6] 11.8 µM | viability [11, 28] 99.9% | viability [11, 39] 57.9% | viability [11, 40] 88.6% | viability [11, 41] 96% | viability [11, 44] 41.3% | viability [11, 45] 66.2% | viability [11, 48] 7.72% | viability [11, 49] 32.8%
inactive: outcome [7] | fold change [8, 12] 1.03 | plate-normalised HSF1 focus index [9] 1.1 | z-score [10, 16] -0.422 | viability [11, 18] 114% | viability [11, 19] 139% | viability [11, 20] 109% | viability [11, 21] 106% | viability [11, 22] 121% | viability [11, 23] 130% | viability [11, 24] 104% | viability [11, 25] 104% | viability [11, 26] 111% | viability [11, 27] 124% | viability [11, 29] 105% | viability [11, 30] 115% | viability [11, 31] 127% | viability [11, 32] 104% | viability [11, 33] 106% | viability [11, 34] 114% | viability [11, 35] 133% | viability [11, 36] 101% | viability [11, 37] 113% | viability [11, 38] 133% | viability [11, 42] 145% | viability [11, 43] 134% | viability [11, 46] 168% | viability [11, 47] 153%
1.94: SSMD [9]
2240: cell count [8, 14]

Oc1ccc(C2=Cc3ccc(O)cc3OC2)cc1
active: AC50 [1] 8.33 µM | AC50 [2] 3.32 µM
inactive: outcome [4]

C=CC(=O)Nc1cc(NC(=O)c2ccc(C)c(NC(=O)c3ccno3)c2)cc(C(F)(F)F)c1
active: AC50 [1] 16.6 µM | AC50 [2] 18.7 µM | AC50 [5] 16.6 µM

NC[C@@H]1O[C@H](O[C@H]2[C@@H](O)[C@H](O[C@@H]3[C@@H](O)[C@H](N)C[C@H](N)[C@H]3O[C@H]3O[C@H](CN)[C@@H](O)[C@H](O)[C@H]3N)O[C@@H]2CO)[C@H](N)[C@@H](O)[C@@H]1O
0.356 and 1.26: fold change [8, 13]
-0.155 and -1.25: z-score [10, 17]
inactive: outcome [1] | outcome [2] | outcome [5] | fold change [8, 12] 0.891 and 0.964 | z-score [10, 16] -0.364 and -0.26
8260 and 10600: cell count [8, 14]
9270 and 11000: cell count [8, 15]

CC(C)(C)c1nc(-c2cccc(NS(=O)(=O)c3c(F)cccc3F)c2F)c(-c2ccnc(N)n2)s1
0.762: fold change [8, 13]
0.678: z-score [10, 17]
8520: cell count [8, 14] | cell count [8, 15]
inactive: outcome [1] | outcome [4] | outcome [6] | outcome [7] | fold change [8, 12] 1 | z-score [10, 16] -0.255

Nc1ncnc2c1c(-c1cccc(OCc3ccccc3)c1)cn2C1CC(CN2CCC2)C1 (configuration not stated)
0.834: fold change [8, 13]
-0.0242: z-score [10, 17]
2880: cell count [8, 14]
2830: cell count [8, 15]
inactive: fold change [8, 12] 1.02 | z-score [10, 16] -0.54
active: AC50 [1] 11.8 µM | AC50 [3] 0.525 µM | AC50 [4] 0.417 µM | AC50 [5] 2.96 µM | AC50 [6] 6.61 µM

NS(=O)(=O)c1ccc(NC2=CC(=O)c3ccccc3C2=O)cc1
active: AC50 [3] 5.9 µM | AC50 [4] 11.8 µM | AC50 [5] 5.9 µM | AC50 [6] 20.9 µM
inactive: outcome [1]

CCOc1cc(N2CCC(O)CC2)ccc1Nc1ncc2c(n1)N(C)c1ccccc1C(=O)N2C
0.548: fold change [8, 13]
inactive: outcome [5] | fold change [8, 12] 0.886 | z-score [10, 16] -0.56 | viability [11, 18] 123% | viability [11, 19] 120% | viability [11, 21] 101% | viability [11, 22] 122% | viability [11, 23] 109% | viability [11, 25] 105% | viability [11, 26] 119% | viability [11, 27] 112% | viability [11, 29] 102% | viability [11, 30] 124% | viability [11, 31] 117% | viability [11, 34] 131% | viability [11, 35] 124% | viability [11, 37] 108% | viability [11, 38] 109% | viability [11, 39] 131% | viability [11, 42] 101% | viability [11, 43] 121% | viability [11, 47] 119%
-1.56: z-score [10, 17]
6240: cell count [8, 14]
7040: cell count [8, 15]
active: AC50 [1] 7.43 µM | AC50 [6] 20.9 µM | IC50 [7] 18.6 µM | viability [11, 20] 94.3% | viability [11, 24] 99.4% | viability [11, 28] 91.8% | viability [11, 32] 94% | viability [11, 33] 99.5% | viability [11, 36] 96.6% | viability [11, 40] 88.3% | viability [11, 41] 95.6% | viability [11, 44] 84.7% | viability [11, 45] 90.7% | viability [11, 46] 85.7% | viability [11, 48] 35.5% | viability [11, 49] 75.3%

Cc1ccc(-n2[nH]c(C)c(N=Nc3cccc(-c4cccc(C(=O)O)c4)c3O)c2=O)cc1C
7330: cell count [8, 15]
inactive: outcome [1] | outcome [3] | outcome [6] | outcome [7] | fold change [8, 12] 0.913 | z-score [10, 16] -0.18
6690: cell count [8, 14]
-0.0982: z-score [10, 17]
active: AC50 [5] 10.5 µM
1.1: fold change [8, 13]

Source: PubChem BioAssay
